TDP1 cell noCPT: qHTS for Inhibitors of human tyrosyl-DNA phosphodiesterase 1 (TDP1): qHTS in cells in absence of CPT. 420,000 compounds, 15% hits. Potency, µM (titrated, usually from 46.2 µM), without a hit: at the highest dose activity change, negative = growth inhibition, usual class: inhibitors. DT40 Tdp1-/- hTDP1 cells, no CPT, ATP luminescence, 48 h. AID 686978, 2013; also: potency is read from the fitted curve at half-maximal effect; nearly all actives have a fitted effect of over 55% in size
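Readout: luminescence from CellTiter-Glo after 30 min in the dark at RT. Cells: DT40 Tdp1-/- with stable hTDP1, 400/well. Exposure: compounds alone, ≥48 hr, 37 °C.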
TDP1 cell CPT: growth inhibition of DT40 Tdp1-/-;hTDP1 cells with camptothecin (screen for TDP1 inhibitors); chicken DT40 Tdp1-/-;hTDP1 cells + 20 nM CPT, ATP luminescence, 48 h; 420,000 compounds, 12% hits; Potency, µM (doses to about 46.2 µM), inactives show top-dose activity change, negative = growth inhibition, hits mostly inhibitors; AID 686979; also: potency is read from the fitted curve at half-maximal effect; nearly all actives have a fitted effect of over 55% in size
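Chicken DT40 Tdp1-/- cells complemented with human TDP1, 400 cells/well, exposed to compounds plus 20 nM camptothecin for at least 48 h at 37 C; viability read as ATP content by CellTiter-Glo luminescence.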
IL1B secr inh: blocks inflammasome-driven IL-1 beta release | THP-1 LPS/ATP IL-1B secretion, AlphaLISA, 16 h; active compounds read low | AID 743279 | activity change, % at 57.5 µM | 360,000 compounds, 4.7% hits; in the data active = activity change below about -50%; inconclusive = mostly about -30% to -49%
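THP-1 cells pretreated 1 hr with compounds (up to 57.5 uM final), then stimulated with LPS (250 ng/mL final) plus ATP (1.25 mM final); secreted IL-1B measured by AlphaLISA after 16 hr, decreased signal indicating inhibition.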
HT1080 IDH1KD tx: kills HT-1080 cells with IDH1 knockdown; HT-1080 IDH1 knockdown viability, ATP luminescence, 48 h; Potency, µM (doses to about 46.1 µM), for inactives: at the highest dose activity, negative = toxicity, most hits filed as cytotoxic; 360,000 compounds, 2% hits;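 also: potency is read from the fitted curve at half-maximal effect; 0% = DMSO wells and -100% = cell-free medium wells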
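In this qHTS, HT-1080 cells depleted of IDH1 are exposed for 48 h at 37 °C to compound titrations. Toxicity is scored from CellTiter-Glo luminescence, with DMSO as full viability and medium alone as none.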
HT1080-NT tox: kills 2HG-producing HT-1080-NT fibrosarcoma cells. HT-1080-NT fibrosarcoma viability, CellTiter-Glo ATP luminescence, 48 h. Potency, µM (top dose mostly 46.1 µM), without a hit: at the top dose activity, negative = less viability, usual class: cytotoxic. 360,000 compounds, 1.6% hits. AID 686970;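 also: NT is the 2HG producing partner of a matched IDH1 knockdown line; potency is read from the fitted curve at half-maximal effect; 0% = DMSO-treated cells and -100% = media-only wells without cells; nearly all actives have a fitted effect of over 55% in size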
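Luminescent CellTiter-Glo readout after 48 hours of compound exposure at 37 degrees C defined viability of HT-1080-NT cells. Activity was normalized to DMSO wells and cell-free media wells; concentration-response curves were fitted and assigned curve classes.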
* marks the source's active call; other numbers are inactive results. The list is not random: actives were taken first. Their share in the collection is about 19%. Unless noted, calls follow the shape of the dose curve; as a rule, active = well fitted curve in the direction sought with a large enough effect; inconclusive = small, poorly fitted or top-dose-only effect, or another doubt; inactive = no such curve, though single readings can be large; an effect the other way counts as inactive or inconclusive. Unless noted, % is scaled to controls: 0 for no effect and ±100 for the full control effect.

What do the screens show for `O=C(NCCCN1CCOCC1)c1c(-c2ccccc2)oc2c1C(OCCCCCO)CCC2` (centres undefined)?
TDP1 cell noCPT: -11%; TDP1 cell CPT: 10%; IL1B secr inh: -7; HT1080 IDH1KD tx: 16%; HT1080-NT tox: 1%

What do the screens show for `Cc1c(CCOC(=O)C23CC4CC(CC(C4)C2)C3)sc[n+]1CC#N`?
TDP1 cell noCPT: 5.2µM*; TDP1 cell CPT: 3.3µM*; IL1B secr inh: -102*; HT1080 IDH1KD tx: inconclusive; HT1080-NT tox: inconclusive

What do the screens show for `CCOC(=O)C1=C(CN(C)Cc2ccccc2)NC(=O)NC1c1ccc(OC(C)C)cc1` (centres undefined)?
TDP1 cell noCPT: 16µM*; TDP1 cell CPT: 16µM*

How did CC(C)CSc1ncnc2c1oc1nc3c(cc12)COC(C)(C)C3 do in these assays?
TDP1 cell noCPT: -3%; TDP1 cell CPT: 1%; IL1B secr inh: -6; HT1080 IDH1KD tx: 8%; HT1080-NT tox: -6%

What do the screens show for `CS(=O)(=O)N(CC(=O)Nc1ccc(Br)cc1)C1CCCCC1`?
TDP1 cell noCPT: 23µM*; TDP1 cell CPT: inconclusive; IL1B secr inh: -4; HT1080 IDH1KD tx: inconclusive; HT1080-NT tox: inconclusive

Results for O=C(CSCc1ccccc1Br)NNC(=S)NCc1ccco1 ?
TDP1 cell noCPT: 4%; TDP1 cell CPT: 12%; IL1B secr inh: -15; HT1080 IDH1KD tx: 5%; HT1080-NT tox: 8%

Results for CC(=O)Nc1ccc(C2C(=O)c3ccccc3C2=O)cc1 ?
TDP1 cell noCPT: inconclusive; TDP1 cell CPT: -26%; IL1B secr inh: -19; HT1080 IDH1KD tx: 5%; HT1080-NT tox: -3%

How did COCC(=O)Nc1cc(C(=O)N2CCc3sccc3C2)c2c(c1)nc(-c1ccncc1)n2C do in these assays?
TDP1 cell noCPT: -1%; TDP1 cell CPT: 3%

Results for CCOc1ccc(S(=O)(=O)Nc2cc(OC)c(OC)cc2C(=O)O)cc1 ?
TDP1 cell noCPT: 2%; TDP1 cell CPT: -9%; IL1B secr inh: 17; HT1080 IDH1KD tx: 20%; HT1080-NT tox: 12%

What do the screens show for `COc1ccccc1N(C)S(=O)(=O)c1ccc(Cl)c(C(=O)OCc2c(C)noc2C)c1`?
TDP1 cell noCPT: 23µM*; TDP1 cell CPT: inconclusive; IL1B secr inh: inconclusive; HT1080 IDH1KD tx: -2%; HT1080-NT tox: 0%

Results for Cc1ccc(C(=O)NC(=S)NNC(=O)c2ccccc2O)cc1 ?
TDP1 cell noCPT: inconclusive; TDP1 cell CPT: inconclusive; IL1B secr inh: 67; HT1080 IDH1KD tx: inconclusive; HT1080-NT tox: inconclusive

What do the screens show for `CCCc1cc(=O)[nH]c(SCc2cc(Cl)ccc2OC(F)F)n1`?
TDP1 cell noCPT: -9%; TDP1 cell CPT: 2%; IL1B secr inh: 12; HT1080 IDH1KD tx: -1%; HT1080-NT tox: -20%

What do the screens show for `C(#Cc1ccccc1)C[N+]1(CC#Cc2ccccc2)CCCC1`?
TDP1 cell noCPT: 1µM*; TDP1 cell CPT: 1.8µM*; IL1B secr inh: inconclusive; HT1080 IDH1KD tx: inconclusive; HT1080-NT tox: -21%

How did COc1cc(OC)cc(-c2c(-c3cccs3)c3cc(-c4ccc5[nH]ccc5c4)ccc3n2C)c1 do in these assays?
TDP1 cell noCPT: inconclusive; TDP1 cell CPT: inconclusive; IL1B secr inh: -9; HT1080 IDH1KD tx: -1%; HT1080-NT tox: -1%

Results for Fc1ccc(COc2ccccc2CNCc2ccncc2)cc1 ?
TDP1 cell noCPT: 26µM*; TDP1 cell CPT: inconclusive; IL1B secr inh: -4; HT1080 IDH1KD tx: 2%; HT1080-NT tox: 0%

Results for COc1ccc(CCCNC(=O)C2CCC(=O)N(CCc3cccc(F)c3)C2)cc1 (centres undefined) ?
TDP1 cell noCPT: inconclusive; TDP1 cell CPT: 23µM*; IL1B secr inh: 1; HT1080 IDH1KD tx: -1%; HT1080-NT tox: 1%

Results for Cc1ccc(/C=C/C(=O)Nc2ccc3nc(N4CCC(C)CC4)cc(C)c3c2)cc1 ?
TDP1 cell noCPT: 3.7µM*; TDP1 cell CPT: 5.8µM*

Results for COc1ccc(CNCCCn2cnc(C(=O)Nc3ccc(C)c(C)c3)n2)cc1 ?
TDP1 cell noCPT: 16µM*; TDP1 cell CPT: inconclusive; IL1B secr inh: -17; HT1080 IDH1KD tx: -11%; HT1080-NT tox: -7%

How did OCCCn1c(-c2ccc(F)cc2)csc1=Nc1ccc(F)cc1 do in these assays?
TDP1 cell noCPT: 15µM*; TDP1 cell CPT: 9.2µM*

Results for O=C(NCCc1ccc(Cl)cc1)c1ccc(CS(=O)Cc2ccc(Cl)cc2)o1 (centres undefined) ?
TDP1 cell noCPT: -19%; TDP1 cell CPT: inconclusive; IL1B secr inh: inconclusive; HT1080 IDH1KD tx: -30%; HT1080-NT tox: -14%

Results for COC(=O)c1ccc(NC(=O)CN(C)S(=O)(=O)c2ccc(Br)s2)cc1 ?
TDP1 cell noCPT: -18%; TDP1 cell CPT: -14%

How did CN(C)P(=NC(=O)COc1ccc(Cl)cc1Cl)(N(C)C)N(C)C do in these assays?
TDP1 cell noCPT: inconclusive; TDP1 cell CPT: inconclusive; IL1B secr inh: 8; HT1080 IDH1KD tx: -12%; HT1080-NT tox: 2%

How did Cc1ccc(-c2nnc(Nc3ccccc3)c3ccccc23)cc1S(=O)(=O)NCC1CCCO1 (centres undefined) do in these assays?
TDP1 cell noCPT: 16µM*; TDP1 cell CPT: 26µM*; IL1B secr inh: -62*; HT1080 IDH1KD tx: -20%; HT1080-NT tox: -19%

Results for Cc1ccc(S(=O)(=O)N(CC(O)CN2C(=O)NC(C)(C)C2=O)c2ccccc2)cc1 (centres undefined) ?
TDP1 cell noCPT: inconclusive; TDP1 cell CPT: -22%; IL1B secr inh: 11; HT1080 IDH1KD tx: 14%; HT1080-NT tox: 18%

What do the screens show for `COc1ccc(-c2cn3cccnc3n2)cc1NC(=O)Nc1ccc(Cl)cc1`?
TDP1 cell noCPT: 16µM*; TDP1 cell CPT: inconclusive

How did COc1ccccc1NC(=O)CCCc1nc(-c2ccc(OC)c(OC)c2)no1 do in these assays?
TDP1 cell noCPT: -30%; TDP1 cell CPT: inconclusive; IL1B secr inh: 0; HT1080 IDH1KD tx: -1%; HT1080-NT tox: -1%

How did CCCn1cnc2cc(NCc3ccc(Br)cc3)ccc21 do in these assays?
TDP1 cell noCPT: inconclusive; TDP1 cell CPT: inconclusive; IL1B secr inh: -83*; HT1080 IDH1KD tx: -15%; HT1080-NT tox: -10%

Results for COc1ccc(NC(=O)CSc2nc(-c3ccco3)cc(C(F)(F)F)n2)c(OC)c1 ?
TDP1 cell noCPT: -12%; TDP1 cell CPT: -8%

Screens (PubChem)
